# In the supplement of paper PMC12632987:
# Whole data set: some 4,500 sequences, median “median log2 fold change of GCK-ALFA target abundance (FLAG IP / Myc IP barcode read proportion)” near 0.078, cut for the lowest 2% near -0.6. The entries come from a sample that favours the lowest values as a whole.
# B1: GBRAP_52_6102 (protein)
# chain: MREELRKKVREILELVREGKLEEARKKIKELVESLNDEEIRLVADEIAELAREAAPEDLDAVWTLAEMFAEELEKAGKPEVLVDYLLASTAAALYEREQA
# B2: GBRAP_195_5410 (protein)
# chain: MKVVGRVLRIEESDTPEDILAKIEAIVAEVKEESNGDLVLVVARHPSVPEETVRAAVAEAAERYPEIKITVEIFDDISLPLETLEAFARMEVANEEEERE
# B3: GBRAP_160_3988 (protein)
# chain: EEEKKKLLKEIEEIFKETYELASGEDPENRLTVVRVHMGEILLLAEESGILSEESIEKIDEILDELVEKVAANPDMTDEELKALLEEALKKIKEIIEAEK
# B4: GBRAP_137_3679 (protein)
# chain: MKVKITIEEHEDVVEITVTIEDKETGEELAEKIEDIAVEVGALAISVEKNEDGTYEVTIYVPKEKLEELLKKILELLKDADEVEIIRIVDGKETVEVIKN
# B5: GBRAP_73_6498 (protein)
# chain: LTDTGLTDEEIADIVDHENDIFNGGEEAYEAAVARIRAALPELSPERQELLRRILEAAERAKKKDKLLAYELVALALAVVEGLDLEKARRALEALEKRLE
# B6: GBRAP_52_6205 (protein)
# chain: MHERMRAHARELVALVKAGDLDAARAYARELARTLNEEELELLGEELVELAKTAAPEDLDAIFKAAEILSDVLEEEGFDEALADGLLNRVAAALYERELK
# B7: GBRAP_160_4347 (protein)
# chain: MEAAEKLIKELKEATERVIAEVDKLSVEQVAVVAAGEFGAVAMEAAEDERYSDEMVDVIIDAQDKILAFLDENKDASPEEIKEGIKKITEEAIKKIKEIA
# B8: GBRAP_160_4081 (protein)
# chain: SAAHEKLIKEVTEIFDEALKMMEGVTPAEAVAIALVALGEVALLIEEEEELSEEDKDKLLALVDAAEAEVRAAADATVAELKALLERHRDEIVAAIKALD
# B9: GBRAP_35_5623 (protein)
# chain: NTDKEIAEAVVAVLEDTLLAKDTVPADTFIDTAIKVARLGIEVAKELKEYKENAKKILEAVEKLLKAAKERAKETGAPEEKLKEIEKLLKEVEELKKKLE
# B10: GBRAP_11_2643 (protein)
# chain: KKEKLKKAAELAKKAIEALKKLLEEGVDNEELRKKIEELLEELSKLVKEYADESLKKLVEIAKELWKKSLEDPENAEEYVKNLLAALRVLSAELEEEIEE
# B11: GBRAP_160_4726 (protein)
# chain: SERIREFVERFEERFLETIEATEDESKEEQAAMFRGTAGEILMEALEEPFLSDEMEDVVAEELDALVAELEANWDASKEEKKAIVREHMERLRERLLALA
# B12: GBRAP_160_4491 (protein)
# chain: SAKVEEAKKEVKAIVDDAVDAIAEAPADQRAAIARAYAGDIVQTLLELGVVTDEQAETVLDTAEAGLAAVVAASAAGAAAAAAAAAALVATLNDMIKKFS
# B13: GBRAP_14_3817 (protein)
# chain: MEELKKKIKEILDDLYEELVEDIGLDEEKVKKLIDKALEEIFKALDDPEGSEEKIKEIMEKLKKEIEKLAAELGADEAAAARALVTDAEYEIDEAIEEAK
# B14: GBRAP_160_4228 (protein)
# chain: METVEKIVEIFRETFLEALELIEGESEEERRVILDVAVGEIILEVEEIEEATDEMVEIVDERAEKLAERLLAARDASREERRALVEEEAKKLREELEKLA
# B15: GBRAP_52_6106 (protein)
# chain: ARARVRALVEEALALVRAGREEEARALLEAFARTANEEELELFAEALAELAREAAPEDLDAVWRLAEMAAEALEAAGWPDVLVDDLLARVAAALYERELK
# B16: GBRAP_160_4092 (protein)
# chain: SEEIEKLIEEIDELRDETKEMIKGESREERATIIRGFGGEVIMLLFESGIVSEEVEDLADELFDELVATVEANPELTEEEIFALIDETVDEIKEAIKEDH
# B17: GBRAP_80_6797 (protein)
# chain: AAAALAAALAALAEVDAELAARVAAIVATARALGVSDADLADFVAAVLELAKADKEEAAALVDETEALLAEEAARGDTANATAVIRVHAGDALLAVEELE
# B18: GBRAP_160_3998 (protein)
# chain: SEKLAALKAEIAAILAETLELARGEDAAERLAVVRVMGGQILLTLEESGIVSDEALAAVDAILDATAAEVAANPDLTDAELAALLDATLARINAVLEEHS
# B19: GBRAP_11_2747 (protein)
# chain: KKEKLKEIAKAAEKLAKLLEELIKEGVDNEELLKEAEKALKELKKLVEEYGDESLKKLVEIIEEEFKKAKEDPENALKYLQNALAAARVLAGQVLLDIEE
# Target: GABARAP, O95166
# Sequence (O95166 whole entry, the tested form may be a part): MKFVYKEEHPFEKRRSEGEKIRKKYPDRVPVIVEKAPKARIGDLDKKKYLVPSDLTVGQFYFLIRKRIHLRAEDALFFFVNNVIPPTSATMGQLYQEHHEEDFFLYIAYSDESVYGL
# Test: median log2 fold change of GCK-ALFA target abundance (FLAG IP / Myc IP barcode read proportion) (log2 ratio); each designed protein is fused to an ALFA-tag nanobody in HEK293 cells to bring the named protein to FLAG-tagged glucokinase (GCK); Myc marks an untargeted standard; higher = target protein stabilised (more abundant)
# Conditions: target protein: 3xFLAG-MCP-GCK-ALFA reporter; HEK293 landing pad (RPLP)
# Outline: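 HEK293 landing-pad cells received a recombined binder library fused to the ALFA nanobody and were induced with 2 μg mL^−1 doxycycline, then transfected with a plasmid encoding a FLAG-tagged target and a Myc-tagged standard. Lysates were collected after 48 h for anti-FLAG and anti-Myc immunoprecipitation, and the circular RNA barcodes were reverse transcribed, amplified and sequenced. Target abundance for each binder is the median log2 ratio of FLAG to Myc barcode read proportions. Barcodes had to reach a proportion of at least 10^−7 in both replicates, each binder needed at least 3 barcodes per replicate, a pseudocount of 10^−6 was applied, and the two replicates were pooled.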
row,Binder,median log2 fold change
1,B1,0.197
2,B2,0.261
3,B3,-0.199
4,B4,-0.124
5,B5,-0.718
6,B6,-0.122
7,B7,0.152
8,B8,0.134
9,B9,-0.669
10,B10,0.271
11,B11,0.0951
12,B12,-1.1
13,B13,-0.057
14,B14,-0.393
15,B15,-0.266
16,B16,-0.649
17,B17,-0.147
18,B18,-0.533
19,B19,-0.119
